# Results as given in PubChem BioAssay AID624297 (National Center for Advancing Translational Sciences (NCATS), 2012).
# Out of some 340,000 compounds screened, about 6,200 (1.8%) were called active. Where a call stands in place of a potency, no number is given. Another 10% or so got no clear call; they are omitted. Calls come from the whole dose curve; as a rule, active = well fitted activation curve with a large enough effect; inconclusive = small, poorly fitted or top-dose-only effect; inactive = no such curve, though single readings can be large or run the other way. This excerpt belongs to a sample that is enriched for actives.
# Assay: A quantitative high throughput screen for small molecules that induce DNA re-replication in SW480 colon adenocarcinoma cells. Note: nearly all actives have a fitted effect of over 55% in size.
# Conditions: Hoechst DNA content imaging, 48 h; series mostly up to 46.1 µM
# Outline: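 Quantitative HTS format with DMSO vehicle controls; 48 hr drug incubation at 37 C, then 40 min Hoechst staining and scanning imager measurement at 405 nm excitation.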
# Potency is the fitted concentration of half-maximal effect.
Structure (SMILES),Potency,re-replication activation
O=C(Nc1nnc(Cc2ccc(Cl)cc2)s1)c1ccncc1,inactive,–
COc1ccc(/C=C/C(=O)OCC(=O)NC2CCCCCC2)cc1OC,inactive,–
O=C(Nc1nnc(Cc2ccccc2)s1)c1cnccn1,inactive,–
NC(=O)C1(N2CCCC2)CCN(Cc2ccccc2)CC1,inactive,–
Cc1nnc(Sc2nc3c(c(=O)[nH]c(=O)n3C)n2Cc2ccccc2)s1,inactive,–
Cc1ccc(S(=O)(=O)N2CCN(C(=O)Cn3c(=O)cnc4ccccc43)CC2)c(C)c1,inactive,–
Cc1cc(=O)oc2cc(OCCC[n+]3ccccc3)ccc12,inactive,–
COc1ccc(/C=C2\N=C3CCCN3C2=O)cc1,inactive,–
Cc1nc2ccccc2nc1N/N=C/c1ccc(O)cc1O,1.64 µM (active),–
Cc1ccc(-c2ccnc3[nH]n(-c4ccccc4)c(=O)c23)cc1,inactive,–
CCc1nnc(NC(=O)c2sc3nc(C)cc(COC)c3c2N)s1,inactive,–
CCOC(=O)C(C)n1cnc2c(nnn2-c2cccc(OC)c2)c1=O (stereo unspecified),inactive,–
Cc1ccc(/C=C/C(=O)Nc2ccc([N+](=O)[O-])c(NC(=O)/C=C/c3ccc(C)o3)c2)o1,inactive,–
CN(C)c1nc(NN)nc(Nc2ccc(F)cc2)n1,inactive,–
C(=N/Nc1cc(N2CCOCC2)nc(N2CCOCC2)n1)/c1ccccc1,5.8 µM (active),–
C=CCn1c(SCc2ccccc2)nc2c1c(=O)[nH]c(=O)n2C,inactive,–
CCOc1ccc(N/C=C/C(=O)c2cc(OC)c(OC)c(OC)c2)cc1,0.58 µM (active),–
Cc1ccc(COC(=O)CN2C(=O)NC3(CCCC3)C2=O)cc1,inactive,–
COc1ccc(/C=C2\CCc3ccccc3C2=O)c(OC)c1OC,inactive,–
Cc1ccc(C(=O)CSc2ccccc2C(=O)O)cc1,inactive,–
CCc1nc(C)cn1S(=O)(=O)c1cc(OC)c(C)cc1C,inactive,–
COc1ccc2c(c1OC)C(=O)OC2Nc1nc(-c2ccccc2)cs1 (stereo unspecified),6.51 µM (active),–

Structure (SMILES),Potency,re-replication activation
CNC[C@@H]1Oc2c(NS(C)(=O)=O)cccc2C(=O)N([C@@H](C)CO)C[C@H]1C,inactive,–
COc1ccc2[nH]cc(/C=C(/C#N)S(=O)(=O)c3ccccc3)c2c1,inactive,–
O=C(COC(=O)/C=C/c1ccc(Br)o1)Nc1cccc(S(=O)(=O)N2CCOCC2)c1,inactive,–
Cc1ccc(NC(=O)c2csc3c2CCCC3)cc1,inactive,–
COc1ccc(C(=O)O)cc1S(=O)(=O)NC1CCN(Cc2ccccc2)CC1,inactive,–
Cc1cccc(NC(=O)c2ccc(S(=O)(=O)N(C)c3ccccc3)cc2)n1,inactive,–
Oc1ccc(/C=N/NC2=NCCCCC2)c(O)c1,inactive,–
COc1ccc(/C=C/C(=O)Nc2ccc(C)cc2)cc1S(=O)(=O)N1CCOCC1,inactive,–
O=C1C=CN2CCCC2CC1 (stereo unspecified),inactive,–
CCCN=C1N(C)C[C@@H]2[C@@H]3C(=O)N(Cc4ccccc4)C(=O)[C@@H]3[C@](C)(C(=O)OC)N12,inactive,–
CN(C)S(=O)(=O)c1cccc(NC(=S)NCc2ccc3c(c2)OCO3)c1,inactive,–
COc1ccc(CC(=O)NC(C)c2ccc(Cl)c(Cl)c2)cc1S(=O)(=O)N1CCOCC1 (stereo unspecified),inactive,–
Cn1cncc1C#Cc1c(-c2ccsc2)sc2ccccc12,inactive,–
CCCCNCCS(=O)(=O)NCc1ccccc1,inactive,–
COc1ccc(NS(=O)(=O)c2cc(NC(=O)c3ccc(S(=O)(=O)N(C)C)cc3)ccc2N2CCOCC2)cc1,inactive,–
Cc1ccn(CC(=O)N2N=C(C(F)F)CC2(O)C(F)F)n1 (stereo unspecified),0.517 µM (active),–
CCCCN1CC(COc2ccccc2)Oc2cccc(F)c2S1(=O)=O (stereo unspecified),inactive,–
Cc1cccn2c(=O)c3cc(C(=O)NCCN4CCOCC4)c(=N)n(Cc4cccnc4)c3nc12,4.11 µM (active),–
CCN(CC)S(=O)(=O)c1ccc(N2CCCC2)c(NC(=O)c2ccc([N+](=O)[O-])o2)c1,13 µM (active),–
COc1ccc(OC)c2[nH]c(=O)c(CCNC(=O)C(C)(C)C)cc12,inactive,–
CCOc1cc2c(cc1OCC)C(C(=O)O)C(c1ccc(OC)c(O)c1)N(C)C2=O (stereo unspecified),–,-13.5% [at 9.22 µM] (inactive)
O=C(COC(=O)c1ccncc1)Nc1ccc2c(c1)OCO2,inactive,–

Structure (SMILES),Potency,re-replication activation
COc1ccc(N2CCN(C(CNS(=O)(=O)c3ccc(C)cc3)c3ccccc3)CC2)cc1 (stereo unspecified),inactive,–
CCCn1c(=O)c(-c2ccccc2)c(O)c2ccccc21,inactive,–
CC[C@]1(C(=O)OC)[C@H]2C(=O)N(C)C(=O)[C@H]2[C@H]2CN(C)C(=NCc3ccccc3)N21,inactive,–
COc1ccc2nc(N3C(=O)C(O)=C(C(=O)c4ccco4)C3c3ccco3)sc2c1 (stereo unspecified),inactive,–
C=CCn1c(C)cc(C2=NNC(=NCC)SC2)c1C,inactive,–
Cc1cccc(C(=O)OCC(=O)NC(C)C2CC3CCC2C3)c1O (stereo unspecified),inactive,–
O=C(Nc1ccc(Cl)cc1)C1c2cccc[n+]2CC(=O)N1Cc1ccc2c(c1)OCO2 (stereo unspecified),23.1 µM (active),–
COc1cc(C2/C(=C(\O)c3ccc4c(c3)CC(C)O4)C(=O)C(=O)N2Cc2ccco2)ccc1O (stereo unspecified),0.517 µM (active),–
O=[N+]([O-])c1ccccc1NCc1ccc(Cl)cc1,inactive,–
CC1(C)CC(=O)C=C(Nc2ccccc2)C1,inactive,–
Cc1ccc(CCC(=O)Nc2ncc(Cc3cc(Cl)ccc3Cl)s2)o1,1.64 µM (active),–
O=C(NNC(=O)c1ccccc1O)c1ccccc1O,1.64 µM (active),–
CC(C)[C@@H](C(=O)OCC(=O)c1ccc2c(c1)NC(=O)CO2)N1C(=O)c2ccccc2C1=O,inactive,–
COC1=CC(=O)OC(c2ccc(OC)cc2)C1 (stereo unspecified),inactive,–
Cc1ccc(C2CC(=O)NC(SCC(=O)OCc3ccccc3)=C2C#N)o1 (stereo unspecified),inactive,–
Cc1ccc(C2=N/C(=C\c3ccc(OS(=O)(=O)c4ccc(C)cc4)cc3)C(=O)O2)cc1,inactive,–
N#C/C(=C(/O)COC(=O)COc1ccc(Cl)cc1)c1nc2ccccc2[nH]1,29.1 µM (active),–
COc1ccc(/C=C(\NC(=O)c2ccc(OC)c(OC)c2)C(=O)NCCc2c[nH]c3ccccc23)cc1,inactive,–
O=C(NN=Cc1ccc([N+](=O)[O-])cc1)C1CC1,inactive,–
C/[N+]([O-])=C\c1ccc([N+](=O)[O-])o1,14.6 µM (active),–
O=C(C(=O)N1CCc2ccccc2C1)N1CCc2ccccc2C1,inactive,–
CCn1nc(C(=O)NNS(=O)(=O)c2cc(/C=C/C(=O)O)cc(OC)c2OC)c2ccccc2c1=O,inactive,–
